Bioassay records: PubChem, National Center for Advancing Translational Sciences (NCATS)
BRCA1 expr up: activators of BRCA1 expression; MCF7-BRCA1-FFLuc reporter, luminescence, 48 h; response scale: scaled: vehicle 0%, 10 µM genistein 100%; hit rate 1.1% among 380,000; Potency, µM (series often up to 46.1 µM), without a hit: at the highest dose activation, usual class: activators; also: nearly all actives have a fitted effect of over 80% in size
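48 h compound treatment of MCF7-BRCA1-FFLuc cells (phenol-red free MEM, 37 °C), then 15 min with luciferase substrate and luminescence imaging.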
GLP-1R inv ag: acts as inverse agonist at human GLP-1 receptor | hit rate 1.6% among 410,000 | Potency, µM (doses to about 38.3 µM), without a hit: at the highest dose activity change, negative = inhibition, hits mostly inhibitors | HEK293 GLP-1R CRE-luciferase, luminescence, 24 h; GLP-1R form is constitutively active | P43220 | AID 624417; also: % is scaled to controls: 0 for no effect and ±100 for the full control effect; nearly all actives have a fitted effect of over 55% in size
Target sequence (P43220 whole entry, looked up): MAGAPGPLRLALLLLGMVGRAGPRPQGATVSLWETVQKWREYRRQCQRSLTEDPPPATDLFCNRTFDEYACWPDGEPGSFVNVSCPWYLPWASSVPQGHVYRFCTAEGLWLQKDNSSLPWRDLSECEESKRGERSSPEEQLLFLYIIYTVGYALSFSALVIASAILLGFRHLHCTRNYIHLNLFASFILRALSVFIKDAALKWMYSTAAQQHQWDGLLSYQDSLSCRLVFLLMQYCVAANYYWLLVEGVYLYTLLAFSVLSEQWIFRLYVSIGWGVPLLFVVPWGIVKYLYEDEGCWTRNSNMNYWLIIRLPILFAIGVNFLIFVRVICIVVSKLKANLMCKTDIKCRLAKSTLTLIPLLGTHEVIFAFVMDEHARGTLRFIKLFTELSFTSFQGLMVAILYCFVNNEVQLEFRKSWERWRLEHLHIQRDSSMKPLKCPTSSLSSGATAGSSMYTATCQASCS
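HEK293 cells stably co-expressing constitutively active GLP-1R and a cAMP-responsive luciferase reporter were seeded in DMEM with 10% Nu serum, given compounds after 12 h, and incubated 24 h at 37 deg C. Luminescence was then read.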
GLP1R cytotox: cytotoxicity in counter-screen for GLP-1R inverse agonists; HEK293 cAMP-luciferase reporter cells, luminescence, 24 h; Potency, µM (doses to about 38.3 µM), inactives show at the highest dose activity change, negative = inhibition, most hits filed as inhibitors; hit rate 0.13% among 410,000;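 also: loss of luciferase light is scored as toxicity; % is scaled to controls: 0 for no effect and ±100 for the full control effect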
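Compound-treated cells are incubated 24 hr at 37 deg C under 5% CO2 after a 12 hour attachment period, then luciferase detection reagent is added and luminescence is measured following 12 min at room temperature; lowered signal indicates toxicity.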
GLP1R ag: GLP-1 receptor (human) agonism | P43220 | HEK293 GLP-1R CRE-luciferase, luminescence, 4-6 h; cells express a hypersensitive GLP-1R form | Potency, µM (series often up to 45.6 µM), for the others: top-dose activation, most hits filed as activators | hit rate 0.007% among 380,000; also: % of control where 0% means no effect
* hit, by the source's call; ? = inconclusive; / = no result shown; [ ] = dose if it differs, or a comment. Only some compounds are listed: those with a hit (about 2.6% of all), similar ones and a draw of the others. Calls follow the shape of the dose curve; as a rule, active = well fitted curve in the direction sought with a large enough effect; inconclusive = small, poorly fitted or top-dose-only effect, or another doubt; inactive = no such curve, though single readings can be large; an effect the other way counts as inactive or inconclusive. Potency is read from the fitted curve at half-maximal effect.

SMILES	BRCA1 expr up	GLP-1R inv ag	GLP1R cytotox	GLP1R ag
CCS(=O)(=O)Nc1ccc(-c2cc(-c3ccccc3)c3cc(C)ccc3n2)cc1	-91.9%	7.08µM*	-10.7%	-3.3%
CCOC(=O)C1Nc2ccccc2C2C(O)C(O)CC12 (centres undefined)	-26.7%	16.8%	7.08µM*	4.1%
Cc1ccc(-c2nnc(Nc3cccc(Cl)c3)c3ccccc23)cc1S(=O)(=O)NCC1CCCO1 (centres undefined)	/	-29.0%	-0.7%	/
CCC(C)NS(=O)(=O)c1ccc(NC(=O)C(Sc2ccccc2)c2ccccc2)cc1 (centres undefined)	-86.5%	?	8.6%[1.53 µM]	-5.1%
Cc1occc1C(=O)N/N=C/c1ccc(Br)s1	8.91µM*	-23.8%	-0.2%	11.7%
c1coc(CNc2nc3ccccc3s2)c1	3.16µM*	-1.5%	5.3%	3.4%
Cc1ccc(NC(=O)CSc2nc(C)c(C)c(C)n2)c([N+](=O)[O-])c1	0.0%	15.6%	12.8%	?
COc1ccc(/C=C2\CCC(C3CCCC3)C2=O)cc1 (centres undefined)	?	19.4%	0.9%	?
Cc1cc2ncn(-c3ncnc4sc(C)c(C)c34)c2cc1C	2.8%	7.08µM*	-1.6%	5.4%
CCOc1ccc(S(=O)(=O)N2CCN(c3cccc(C(F)(F)F)c3)CC2)cc1OCC	/	-8.4%	-1.7%	/
C[C@@H]1CC=C[C@H]2[C@H]1C(=O)N(Cc1ccccc1)[C@H]2c1ccc(-c2ccc(N(C)C)cc2)cc1F	-31.1%	7.94µM*	2.9%	0.4%
CCc1ccc(CNC(=O)Cn2nc(C)c3nn(-c4ccc(Cl)cc4)c(C)c3c2=O)cc1	/	2.4%	8.0%	/
CCOC(=O)c1cnc2ccc(C)cc2c1Nc1ccc(OCc2ccccc2Cl)cc1	/	11.2µM*	-0.2%	/
COc1cccc2cc(-c3nc4ccccc4[nH]3)c(=O)oc12	3.16µM*	22.1%	86.6%	9.6%
CC(C)(C)c1cc(NC(=O)c2cccs2)no1	?	-5.7%	1.6%	-0.8%
C/C(=N/NC(=O)c1cccc(N2CCCC2=O)c1)c1ccncc1	8.91µM*	-11.8%	-0.1%	5.9%
Cc1c(O)c2c(c(C(=O)/C=C/c3ccccc3)c1O)OC(C)(C)C=C2	-42.9%	/	/	/
CN1CCN(CC(=O)N2c3ccccc3C(C)(c3ccccc3)CC2(C)C)CC1 (centres undefined)	-66.4%	10µM*	-24.2%	-10.0%
COCCN(Cc1ccccc1)C(=O)c1cccc(S(=O)(=O)N2CCN(Cc3ccccc3)CC2)c1	-62.0%	14.1µM*	2.3%	4.3%
CCC(=O)Nc1cccc(-c2csc(-c3ccccc3)n2)c1	-29.8%	0.3%	-15.6%	-8.4%
COc1ccc(Cl)cc1-c1cc(C(=O)NCc2cccc(Cl)c2)[nH]n1	-61.9%	3.16µM*	-18.8%	1.5%
CC(C)=C[C@H]1C[C@H](C)[C@H]2CC[C@H](C)c3c(O[C@@H]4OC[C@@H](O)[C@H](O)C4O)c(O)c(C)c1c32 (some centres undefined)	-2.4%	10µM*	-25.0%	1.4%
Cc1ccc(NC(=O)C(=O)NCCN2CCN(S(C)(=O)=O)CC2)cc1C	-6.0%	6.7%	-5.7%	9.8%
CN(C)c1ccc(/C=C2\C=Cc3cc(N)ccc32)cc1	21.6%	/	/	/
CC(=O)c1ccc(NC(=O)CN2CCN(c3ncccn3)CC2)cc1	-21.1%	3.3%	-13.4%	0.4%
SMILES	BRCA1 expr up	GLP-1R inv ag	GLP1R cytotox	GLP1R ag
COc1ccc(C(=O)Cc2cc3ccccc3oc2=O)cc1	4.47µM*	10.5%	-13.1%	3.3%
CCOC(=O)c1c(NC(=O)c2ccc(S(=O)(=O)N(CC(C)C)CC(C)C)cc2)sc2c1CCN(C(=O)OCC)C2	6.2%	7.6%	8.5%	-6.8%
CC1CCc2nc(/C(C#N)=C/c3ccncc3)sc2C1 (centres undefined)	11.2µM*	6.2%	-16.6%	12.1%
COc1cc2c(cc1OC)C(c1cc(OC)c(O)c(OC)c1)CC(=O)N2 (centres undefined)	2.7%	6.1%	3.4%	1.1%
OCCCc1ccccc1	/	/	/	2.4%
COc1cc(OC)cc(C(=O)Nc2nc(CC(=O)NC(C)c3ccccc3)cs2)c1 (centres undefined)	-8.0%	?	-1.3%	-0.9%
OCCn1c(-c2ccc(F)cc2)csc1=Nc1ccccc1	19.2%	?	-5.6%	2.0%
CCN(CC)C(=O)CCc1nnc(Cc2cccc(C(F)(F)F)c2)o1	10µM*	-5.1%	-4.0%	7.5%
Cc1cccc(C(=O)Nc2cc(-c3ccccc3F)nn2-c2ccccc2)c1	0.0%	10µM*	0.3%	/
Clc1ccc(-c2nnc(CCc3ccccc3)o2)c(Cl)c1	11.2µM*	-0.2%	-17.7%	21.9%
COc1ccc(NC(=S)N2CCN(C(c3ccccc3)c3ccccc3)CC2)c(OC)c1	-35.2%	?	11.3%[7.66 µM]	2.7%
N[C@@H](CO)C(=O)NNCc1ccc(O)c(O)c1O	/	/	/	-4.4%
COc1ccc(C2CC2/C(=N/OC(=O)c2cccs2)c2ccccc2)cc1 (centres undefined)	7.08µM*	?	-28.4%	9.4%
CN(C(=O)c1cc2sccc2n1C)C1CCCCC1	6.31µM*	?	-2.1%	0.6%
Cc1ccc(CNC(=O)c2ccc(C)s2)cc1	12.6µM*	27.0%	3.3%	12.2%
Cc1ccccc1N1Cc2ccccc2C1=O	4.5%	19.2%	-3.1%	8.0%
CC(Oc1ccccc1F)C(=O)N1CCC(c2nc3ccccc3o2)CC1 (centres undefined)	/	-29.9%	-1.0%	/
Cc1cc2c(cc1C)-n1nnnc1C(N(Cc1ccccc1)Cc1ccccc1)C(=O)N2 (centres undefined)	/	-12.7%	-0.4%	/
O=C(Nc1ccccn1)C1(c2ccccc2)CCCC1	-1.9%	?	-15.0%	-11.8%
CCCc1cc(C(=O)Nc2ccc(C(=O)c3ccc(F)cc3)cc2)n(C)n1	-51.1%	8.91µM*	-4.3%	-2.7%
CCOC(=O)C(=NC(C)CC)NNc1ccc(Br)cc1 (centres undefined)	3.2%	2.51µM*	-11.2%	16.2%
CC1Cc2nc(SCC(=O)Nc3ccc4c(c3)OCO4)n(Cc3ccccc3)c(=O)c2S1 (centres undefined)	11.2µM*	0.0%	?	-1.2%
Cc1ccc2sc(N(CCCN(C)C)C(=O)c3ccc(S(=O)(=O)N(C)C4CCCCC4)cc3)nc2c1C	-88.5%	2.82µM*	?	-6.8%
S=C1SC2(CCCCCC2)NC2=C1CCCCC2	-27.1%	?	?	5.5%
Cc1ccc(Cl)cc1N1CCN(CC(=O)Nc2ccc(CN3CCCCC3)cc2)CC1	-34.8%	11.2µM*	?	-12.1%
COC(=O)c1nn(-c2ccccc2)c(Cl)c1/C=N/OCc1ccc(C)cc1	-10.9%	12.6µM*	90.8%	-15.4%
Oc1ccccc1-c1nnc(COc2ccc(Cl)cc2Cl)o1	12.6µM*	16.5%	1.4%	-4.8%
Nc1nc(-c2cccc(F)c2)cs1	11.2µM*	5.6%	-3.2%	12.5%
